Measured values as given in PubChem BioAssay (EPA / NIEHS).
Results filed as inconclusive are left out. Activity calls are given as the source filed them. The calls were made as follows: active = hit-call score of the fitted dose curve at least 0.9, where 1 is the maximum; inconclusive = response in the unintended direction; inactive = score below 0.9.

Test system: not listed separately
Experiment: ACEA_AR_antagonist_AUC_viability: ACEA Biosciences xCELLigence Real-Time Cell Analysis on Androgen Receptor Antagonism for Viability (AID 2283776);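 also: area under impedance growth curve at 80 h after dosing as viability; hits lower the growth signal relative to DMSO meaning cytotoxicity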
In short: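 22Rv1 human prostate cancer cells were seeded on electrode plates, monitored overnight, then exposed to eight 1:4 dilutions from 100 uM final. Impedance-based growth kinetics at 80 h gave an AUC viability endpoint normalized to DMSO.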

Row | SMILES | AC50 | outcome
1 | COC(=O)NC(=S)Nc1ccccc1NC(=S)NC(=O)OC | 21.6 µM (active) | 
2 | CC1(C)CON(Cc2ccccc2Cl)C1=O | 18.6 µM (active) | 
3 | CCCN(CC)CC1COC2(CCC(C(C)(C)C)CC2)O1 (stereo unspecified) | 77.7 µM (active) | 
4 | CC1(C)CCC(=Cc2ccc(Cl)cc2)C1(O)Cn1cncn1 (stereo unspecified) |  | inactive
5 | CC(C)(C)C(=O)C(Oc1ccc(Cl)cc1)n1cncn1 (stereo unspecified) |  | inactive
6 | Nc1cnn(-c2ccccc2)c(=O)c1Cl |  | inactive
7 | Cc1c(COC(=O)[C@@H]2[C@H](/C=C(\Cl)C(F)(F)F)C2(C)C)cccc1-c1ccccc1 | 31.4 µM (active) | 
8 | Clc1nc(Cl)nc(Nc2ccccc2Cl)n1 |  | inactive
9 | COP(=S)(OC)Oc1ccc([N+](=O)[O-])c(C)c1 | 71.9 µM (active) | 
10 | CC(C)C1(C)N=C(c2ncccc2C(=O)O)NC1=O (stereo unspecified) |  | inactive
11 | COCC(C)N(C(=O)CCl)c1c(C)csc1C (stereo unspecified) | 33 µM (active) | 
12 | COP(=O)(OC)O/C(C)=C/C(=O)N(C)C |  | inactive
13 | N#Cc1c(Cl)cccc1Cl |  | inactive
14 | CCOc1nc(C(Cl)(Cl)Cl)ns1 |  | inactive
15 | CCOC(=O)C(C)OC(=O)c1cc(Oc2ccc(C(F)(F)F)cc2Cl)ccc1[N+](=O)[O-] (stereo unspecified) | 50 µM (active) | 
16 | N#CN=C1SCCN1Cc1ccc(Cl)nc1 |  | inactive

Row | SMILES | AC50 | outcome
17 | CCN(CC)C(=O)C(C)Oc1cccc2ccccc12 (stereo unspecified) |  | inactive
18 | CCC(C)n1c(=O)[nH]c(C)c(Br)c1=O (stereo unspecified) |  | inactive
19 | C=CCOC(=O)C(C)(C)OC(=O)c1cc(-n2c(=O)cc(C(F)(F)F)n(C)c2=O)ccc1Cl | 50.5 µM (active) | 
20 | Cc1ccc(N=CN(C)C=Nc2ccc(C)cc2C)c(C)c1 | 17.6 µM (active) | 
21 | O=c1n(Cl)c(=O)n(Cl)c(=O)n1Cl |  | inactive
22 | COC(=O)c1c(C(F)F)nc(C(F)(F)F)c(C2=NCCS2)c1CC(C)C |  | inactive
23 | O=C1C2CC=CCC2C(=O)N1SC(Cl)(Cl)Cl (stereo unspecified) | 17.2 µM (active) | 
24 | CN=C=S |  | inactive
25 | CCOP(=S)(OCC)Oc1nc(Cl)n(C(C)C)n1 |  | inactive
26 | CC(C)=CC1C(C(=O)OCc2coc(Cc3ccccc3)c2)C1(C)C (stereo unspecified) | 40.4 µM (active) | 
27 | CN/C(=N\[N+](=O)[O-])NCc1cnc(Cl)s1 |  | inactive
28 | CC1(C)C(C=C(Cl)Cl)C1C(=O)OC(C#N)c1cccc(Oc2ccccc2)c1 (stereo unspecified) |  | inactive
29 | Cn1c(-c2ccccc2)cc(-c2ccccc2)[n+]1C | 41.7 µM (active) | 
30 | CCNP(=S)(OC)O/C(C)=C/C(=O)OC(C)C (stereo unspecified) |  | inactive
31 | C=C(C)CN(CC)c1c([N+](=O)[O-])cc(C(F)(F)F)cc1[N+](=O)[O-] | 50 µM (active) | 

Test system: frog Estrogen Receptor (ESR1), gene 398734
Experiment: ATG_frER1_XSP1: Attagene TRANS-FACTORIAL Multi-Species (XSP1) HepG2 Assay for frog Estrogen Receptor (ESR1) (AID 2283777)
In short: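 HepG2 cells transiently transfected with GAL4-UAS reporter units and frog ER–Gal4 chimera were dosed for 24 h with 3 nM 6-alpha-fluorotestosterone present. Reporter mRNA was measured by RT-PCR and capillary electrophoresis; gain of signal fitted versus DMSO.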

Row | SMILES | outcome | AC50
32 | CC1(C)CCC(=Cc2ccc(Cl)cc2)C1(O)Cn1cncn1 (stereo unspecified) | inactive | 
33 | Cc1c(COC(=O)[C@@H]2[C@H](/C=C(\Cl)C(F)(F)F)C2(C)C)cccc1-c1ccccc1 |  | 36.3 µM (active)
34 | COP(=S)(OC)Oc1ccc([N+](=O)[O-])c(C)c1 |  | 48.9 µM (active)
35 | CCN(CC)C(=O)C(C)Oc1cccc2ccccc12 (stereo unspecified) |  | 24.8 µM (active)
36 | CC1(C)C(C=C(Cl)Cl)C1C(=O)OC(C#N)c1cccc(Oc2ccccc2)c1 (stereo unspecified) |  | 2.24 µM (active)

Test system: zebrafish Estrogen Receptor (ESR2A), gene 317734
Experiment: ATG_zfER2a_XSP1: Attagene TRANS-FACTORIAL Multi-Species (XSP1) HepG2 Assay for zebrafish Estrogen Receptor (ESR2A) (AID 2283778)
In short: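 Reporter transcripts were quantified by RT-PCR, 6-FAM labelling, HpaI digestion and capillary electrophoresis after 24 h dosing. The cells were HepG2 transiently carrying a zebrafish ER2a–Gal4 construct plus multiplexed UAS reporters; medium contained 3 nM 6-alpha-fluorotestosterone.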

Row | SMILES | outcome | AC50
37 | CC1(C)CCC(=Cc2ccc(Cl)cc2)C1(O)Cn1cncn1 (stereo unspecified) | inactive | 
38 | Cc1c(COC(=O)[C@@H]2[C@H](/C=C(\Cl)C(F)(F)F)C2(C)C)cccc1-c1ccccc1 | inactive | 
39 | COP(=S)(OC)Oc1ccc([N+](=O)[O-])c(C)c1 | inactive | 
40 | CCN(CC)C(=O)C(C)Oc1cccc2ccccc12 (stereo unspecified) |  | 25.8 µM (active)
41 | CC1(C)C(C=C(Cl)Cl)C1C(=O)OC(C#N)c1cccc(Oc2ccccc2)c1 (stereo unspecified) | inactive | 

Biological target: chicken Estrogen Receptor (ESR1), ESR1 (gene 396099) (UniProt P06212)
Sequence (P06212 whole entry, looked up): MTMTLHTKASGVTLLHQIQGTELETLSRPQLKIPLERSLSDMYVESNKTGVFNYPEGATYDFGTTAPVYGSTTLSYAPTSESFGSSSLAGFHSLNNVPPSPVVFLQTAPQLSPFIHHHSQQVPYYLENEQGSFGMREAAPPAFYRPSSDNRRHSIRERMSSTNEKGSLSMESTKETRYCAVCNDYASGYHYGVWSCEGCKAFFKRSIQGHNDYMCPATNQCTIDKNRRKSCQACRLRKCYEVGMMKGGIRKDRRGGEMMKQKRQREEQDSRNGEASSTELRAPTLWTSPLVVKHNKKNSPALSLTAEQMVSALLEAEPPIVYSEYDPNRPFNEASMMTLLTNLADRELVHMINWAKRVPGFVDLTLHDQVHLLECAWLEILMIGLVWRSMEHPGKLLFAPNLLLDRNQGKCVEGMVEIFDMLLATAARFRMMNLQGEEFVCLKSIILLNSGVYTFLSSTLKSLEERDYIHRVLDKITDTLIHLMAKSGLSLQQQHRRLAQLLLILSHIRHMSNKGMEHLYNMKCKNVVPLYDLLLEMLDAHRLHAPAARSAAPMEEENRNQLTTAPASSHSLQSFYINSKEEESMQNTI
Experiment: ATG_chERa_XSP1: Attagene TRANS-FACTORIAL Multi-Species (XSP1) HepG2 Assay for chicken Estrogen Receptor (ESR1) (AID 2283779)
In short: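 Trans-activation of an exogenous chicken ERα–Gal4 chimera read as reporter transcript (RT-PCR, fluorescent labeling, capillary electrophoresis) after 24 h compound exposure of transfected HepG2; medium held 3 nM 6-alpha-fluorotestosterone. Positive-direction fit against DMSO.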

Row | SMILES | AC50 | outcome
42 | CC1(C)CCC(=Cc2ccc(Cl)cc2)C1(O)Cn1cncn1 (stereo unspecified) | 3.53 µM (active) | 
43 | Cc1c(COC(=O)[C@@H]2[C@H](/C=C(\Cl)C(F)(F)F)C2(C)C)cccc1-c1ccccc1 |  | inactive
44 | COP(=S)(OC)Oc1ccc([N+](=O)[O-])c(C)c1 | 43.2 µM (active) | 
45 | CCN(CC)C(=O)C(C)Oc1cccc2ccccc12 (stereo unspecified) |  | inactive
46 | CC1(C)C(C=C(Cl)Cl)C1C(=O)OC(C#N)c1cccc(Oc2ccccc2)c1 (stereo unspecified) |  | inactive

Biological target: Estrogen receptor (Homo sapiens) (UniProt P03372)
Sequence (P03372 whole entry, looked up): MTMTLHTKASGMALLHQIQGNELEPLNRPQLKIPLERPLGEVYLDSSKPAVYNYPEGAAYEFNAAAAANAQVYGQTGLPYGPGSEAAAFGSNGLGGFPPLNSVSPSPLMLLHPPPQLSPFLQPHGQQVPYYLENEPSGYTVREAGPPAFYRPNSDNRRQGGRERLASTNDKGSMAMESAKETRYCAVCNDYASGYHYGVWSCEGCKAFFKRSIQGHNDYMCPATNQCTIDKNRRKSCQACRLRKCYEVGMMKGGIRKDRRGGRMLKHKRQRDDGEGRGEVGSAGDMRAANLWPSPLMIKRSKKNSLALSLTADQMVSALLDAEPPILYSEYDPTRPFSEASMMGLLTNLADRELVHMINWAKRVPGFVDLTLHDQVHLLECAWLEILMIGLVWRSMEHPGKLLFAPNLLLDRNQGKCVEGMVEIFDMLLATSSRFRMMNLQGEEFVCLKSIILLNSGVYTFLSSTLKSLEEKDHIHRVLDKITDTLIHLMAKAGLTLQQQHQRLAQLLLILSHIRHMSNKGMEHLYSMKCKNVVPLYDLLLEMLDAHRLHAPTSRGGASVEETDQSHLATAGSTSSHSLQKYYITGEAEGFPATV
Experiment: ATG_hERa_XSP1: Attagene TRANS-FACTORIAL Multi-Species (XSP1) HepG2 Assay for human Estrogen Receptor (ESR1) (AID 2283780)
In short: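 Reporter transcripts from multiplexed GAL4-UAS units driven by NR-Gal4 chimeras in transiently transfected HepG2 were measured by RT-PCR with capillary electrophoresis 24 h post-dose, with 3 nM 6-alpha-fluorotestosterone present; gain-of-signal relative to DMSO.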

Row | SMILES | AC50 | outcome
47 | CC1(C)CCC(=Cc2ccc(Cl)cc2)C1(O)Cn1cncn1 (stereo unspecified) | 3.95 µM (active) | 
48 | Cc1c(COC(=O)[C@@H]2[C@H](/C=C(\Cl)C(F)(F)F)C2(C)C)cccc1-c1ccccc1 | 21.8 µM (active) | 
49 | COP(=S)(OC)Oc1ccc([N+](=O)[O-])c(C)c1 | 36.7 µM (active) | 
50 | CCN(CC)C(=O)C(C)Oc1cccc2ccccc12 (stereo unspecified) |  | inactive
51 | CC1(C)C(C=C(Cl)Cl)C1C(=O)OC(C#N)c1cccc(Oc2ccccc2)c1 (stereo unspecified) | 1.45 µM (active) | 

Test system: turtle Estrogen Receptor (ESR1), gene 101933533
Experiment: ATG_trERa_XSP1: Attagene TRANS-FACTORIAL Multi-Species (XSP1) HepG2 Assay for turtle Estrogen Receptor (ESR1) (AID 2283781)
Procedure: ATG_XSP1_multi-species_TRANS is a cell-based, multiplexed assay created by modifying the existing Attagene TRANS-FACTORIAL system to include a panel of nuclear receptors from some or all the following species: human (Homo sapiens), mouse (Mus musculus), frog (Xenopus laevis), zebrafish (Danio rerio), chicken (Gallus gallus), and turtle (Chrysemys picta). The ECOTOX-FACTORIAL format uses HepG2, a human liver cell line, with measurements taken at 24 hours after chemical dosing in a 24-well plate. Xsp1 included 3 nM 6-alpha-fluorotestosterone to partially stimulate the androgen receptor.ATG_trERa_XSP1 is one of 29 assay components measured or calculated from the ATG_XSP1_multi-species_TRANS assay. It is designed to make measurements of mRNA induction, a form of inducible reporter, as detected with fluorescence intensity signals by Reverse transcription polymerase chain reaction (RT-PCR) and Capillary electrophoresis technology.The assay endpoint ATG_trERa_XSP1 was analyzed in the positive analysis fitting direction relative to DMSO as the negative control and baseline of activity. Using a type of inducible reporter, measures of mRNA for gain-of-signal activity can be used to understand the reporter gene at the transcription factor-level as they relate to the gene ER. Furthermore, this assay endpoint can be referred to as a primary readout, because this assay has produced multiple assay endpoints where this one serves a reporter gene function. To generalize the intended target to other relatable targets, this assay endpoint is annotated to the nuclear receptor intended target family, where the subfamily is steroidal.
Human liver HepG2 cells are transiently transfected with multiple reporter transcription units (MRTUs) in 6-well plates using FuGene 6 reagent (Roche; 3 ml FuGene/1 mg DNA). The MRTU constructs are regulated by a cis-regulating element (promoter). […] A major difference between the CIS and TRANS system is that in CIS activities of endogenous TFs are measured, whereas the TRANS assay evaluates changes in activities of exogenous, chimeric NR-Gal4 proteins. […] At the end of 24 hour incubation, total RNA was isolated using TriZol reagent (Invitrogen). The isolated RNA is then reverse-transcribed using oligo(dT) primer and Mo-MLV reverse transcriptase (Invitrogen) with DNAse I (Ambion) treatment for 30 min. The one-tenth of the produced cDNA was amplified by PCR using Taq DNA polymerase (Invitrogen) and two reporter sequence-specific primers. The PCR products were fluorescently labeled by primer extension with 6-arboxyfluorescein (6-FAM) 5'-labeled reporter sequence-specific primer (2 min at 95 C, 20 s at 68 C and 10 min at 72 C) and these products were digested with 5U of HpaI (New England Biolabs) for 2h at 37 C. The fragments were purified using Qiaquick PCR columns (Qiagen), analyzed on an ABI 3130xL genetic analyzer (Applied Biosystems) with peak positions identified by using a set of X-rhodamine (ROX)-labeled MapMarker1000 molecular weight standards (BioVentures). The raw capillary electrophoresis data was processed using Attagraph software (Attagene).

Row | SMILES | AC50 | outcome
52 | CC1(C)CCC(=Cc2ccc(Cl)cc2)C1(O)Cn1cncn1 (stereo unspecified) | 5.79 µM (active) | 
53 | Cc1c(COC(=O)[C@@H]2[C@H](/C=C(\Cl)C(F)(F)F)C2(C)C)cccc1-c1ccccc1 | 19.8 µM (active) | 
54 | COP(=S)(OC)Oc1ccc([N+](=O)[O-])c(C)c1 | 50.1 µM (active) | 
55 | CCN(CC)C(=O)C(C)Oc1cccc2ccccc12 (stereo unspecified) | 5.99 µM (active) | 
56 | CC1(C)C(C=C(Cl)Cl)C1C(=O)OC(C#N)c1cccc(Oc2ccccc2)c1 (stereo unspecified) |  | inactive
